Experimental data as given in PubChem BioAssay AID1159580 (chemical genetic matrix, 2015).
“And” between values parts separate entries of the source, which are not always exact repeats. Equal values may be shown once. In all, about 5,500 compounds went through this assay and about 2,000 (36%) were called active. About 18% were inconclusive and are not listed. No stated cut-off is given here; in the data, active means normalized growth mostly below about 0.91 (no sharp cut-off); inconclusive means no clear call, values can overlap the other calls; inactive means mostly above about 0.92. This is one part of the list.

Assay: chemical genetic growth profiling, strain panel (AID 1159580);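 further: tested at 20 µM; growth read once vehicle control cultures reached saturation at 30 °C; 1 = growth at the plate median or of vehicle wells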
Conditions: S. cerevisiae deletion strains, growth OD

Measured: normalized growth

CCc1ccc(CCOc2ccc(CC3SC(=O)NC3=O)cc2)nc1 (configuration not stated)
inactive: locus YAL013W, strain DEP1, stronger effect = lower value 1.01 | locus YAL021C, strain ccr4, stronger effect = lower value 1.03 | locus YAL026C, strain drs2, stronger effect = lower value 1.01 | locus YAL030W, strain snc1, stronger effect = lower value 0.999 | locus YBL061C, strain skt5, stronger effect = lower value 1.01 | locus YBR009C, strain hhf1, stronger effect = lower value 1 | locus YBR021W, strain FUR4, stronger effect = lower value 1 | locus YBR023C, strain chs3, stronger effect = lower value 1 | locus YBR171W, strain sec66, stronger effect = lower value 1.02 | locus YBR229C, strain ROT2, stronger effect = lower value 0.993 | locus YBR231C, strain swc5, stronger effect = lower value 0.999 | locus YBR279W, strain paf1, stronger effect = lower value 1 | locus YCL011C, strain gbp2, stronger effect = lower value 1 | locus YCL016C, strain dcc1, stronger effect = lower value 1 | locus YCL029C, strain bik1, stronger effect = lower value 0.996 | locus YCL061C, strain MRC1, stronger effect = lower value 1.01 | locus YCL069W, strain vba3, stronger effect = lower value 1.01 | locus YCR088W, strain abp1, stronger effect = lower value 1.01 | locus YDL005C, strain med2, stronger effect = lower value 1 | locus YDL035C, strain GPR1, stronger effect = lower value 0.983 | locus YDL040C, strain nat1, stronger effect = lower value 0.99 | locus YDL074C, strain BRE1, stronger effect = lower value 0.974 | locus YDL101C, strain DUN1, stronger effect = lower value 1.01 | locus YDL134C, strain PPH21, stronger effect = lower value 0.998 | locus YDL185W, strain tfp1, stronger effect = lower value 1 | locus YDL192W, strain arf1, stronger effect = lower value 0.996 | locus YDR001C, strain nth1, stronger effect = lower value 1.01 | locus YDR069C, strain doa4, stronger effect = lower value 1.03 | locus YDR101C, strain arx1, stronger effect = lower value 0.995 | locus YDR137W, strain rgp1, stronger effect = lower value 0.916 | locus YDR150W, strain NUM1, stronger effect = lower value 1.01 | locus YDR159W, strain sac3, stronger effect = lower value 1.01 | locus YDR162C, strain NBP2, stronger effect = lower value 1.02 | locus YDR195W, strain ref2 0.995 | locus YDR297W, strain sur2, stronger effect = lower value 1.02 | locus YDR318W, strain mcm21, stronger effect = lower value 0.994 | locus YDR334W, strain swr1, stronger effect = lower value 1.02 | locus YDR335W, strain msn5, stronger effect = lower value 1.02 | locus YDR388W, stronger effect = lower value 0.989 | locus YDR392W, strain spt3, stronger effect = lower value 1 | locus YDR502C, strain sam2, stronger effect = lower value 0.994 | locus YEL003W, strain gim4, stronger effect = lower value 1.02 | locus YEL037C, strain rad23, stronger effect = lower value 1.01 | locus YEL061C, strain CIN8 (second series), stronger effect = lower value 1 | locus YEL061C, strain CIN8, stronger effect = lower value 1.02 | locus YER015W, strain faa2, stronger effect = lower value 1.01 | locus YER016W, strain bim1, stronger effect = lower value 1.01 | locus YER110C, stronger effect = lower value 0.997 | locus YER111C, strain swi4, stronger effect = lower value 1 | locus YER155C, strain BEM2 (second series), stronger effect = lower value 1.05 | locus YER155C, strain BEM2, stronger effect = lower value 0.995 | locus YER167W, strain BCK2, stronger effect = lower value 1 | locus YFR010W, strain ubp6, stronger effect = lower value 1.02 | locus YGL078C, strain dbp3, stronger effect = lower value 0.988 | locus YGL086W, strain mad1, stronger effect = lower value 0.996 | locus YGL167C, strain pmr1, stronger effect = lower value 1 | locus YGL173C, strain kem1, stronger effect = lower value 1.02 | locus YGL227W, strain vid30, stronger effect = lower value 0.995 | locus YGL240W, strain doc1, stronger effect = lower value 1.02 | locus YGL248W, strain PDE1, stronger effect = lower value 0.999 | locus YGL253W, strain hxk2, stronger effect = lower value 0.993 | locus YGR078C, strain PAC10, stronger effect = lower value 1.06 | locus YGR135W, strain pre9, stronger effect = lower value 0.993 | locus YGR229C, strain SMI1, stronger effect = lower value 1.01 | locus YGR252W, strain gcn5, stronger effect = lower value 0.946 | locus YHR013C, strain ard1, stronger effect = lower value 1.03 | locus YHR027C, strain rpn1, stronger effect = lower value 1.02 | locus YHR030C, strain SLT2, stronger effect = lower value 1 and 0.969 | locus YHR079C, strain IRE1 (second series), stronger effect = lower value 0.993 | locus YHR079C, strain IRE1, stronger effect = lower value 0.959 | locus YHR094C, strain hxt1, stronger effect = lower value 0.988 | locus YHR129C, strain ARP1, stronger effect = lower value 0.999 | locus YHR142W, strain chs7, stronger effect = lower value 1.01 | locus YHR200W, strain rpn10, stronger effect = lower value 0.995 | locus YIL066C, strain RNR3, stronger effect = lower value 1.01 | locus YIL073C, strain SPO22, stronger effect = lower value 1.05 | locus YIL125W, strain kgd1, stronger effect = lower value 0.988 | locus YIR030C, strain dcg1, stronger effect = lower value 0.994 | locus YJL092W, strain hpr5, stronger effect = lower value 1 | locus YJL095W, strain BCK1 (second series), stronger effect = lower value 0.998 | locus YJL095W, strain BCK1, stronger effect = lower value 0.979 and 1.01 | locus YJL115W, strain asf1, stronger effect = lower value 1 | locus YJL129C, strain trk1, stronger effect = lower value 1.02 | locus YJL134W, strain LCB3, stronger effect = lower value 1 | locus YJL154C, strain vps35, stronger effect = lower value 1.02 | locus YJL164C, strain tpk1, stronger effect = lower value 0.991 | locus YJL166W, strain qcr8, stronger effect = lower value 1.02 | locus YJL168C, strain set2, stronger effect = lower value 0.99 | locus YJL187C, strain SWE1 (second series), stronger effect = lower value 1.01 | locus YJL187C, strain SWE1, stronger effect = lower value 1.01 | locus YJR043C, strain POL32, stronger effect = lower value 0.991 | locus YJR066W, strain TOR1, stronger effect = lower value 0.942
